Laboratory results published in PubChem BioAssay (NCATS).
Results filed as inconclusive are left out. Calls of active or inactive are those of the source. Calls follow the shape of the dose curve; as a rule, active = well fitted inhibition curve with a large enough effect; inconclusive = small, poorly fitted or top-dose-only effect; inactive = no such curve, though single readings can be large or run the other way.

Biological target: Tumor susceptibility gene 101 protein (Homo sapiens) (UniProt Q99816)
Sequence (Q99816 whole entry, looked up): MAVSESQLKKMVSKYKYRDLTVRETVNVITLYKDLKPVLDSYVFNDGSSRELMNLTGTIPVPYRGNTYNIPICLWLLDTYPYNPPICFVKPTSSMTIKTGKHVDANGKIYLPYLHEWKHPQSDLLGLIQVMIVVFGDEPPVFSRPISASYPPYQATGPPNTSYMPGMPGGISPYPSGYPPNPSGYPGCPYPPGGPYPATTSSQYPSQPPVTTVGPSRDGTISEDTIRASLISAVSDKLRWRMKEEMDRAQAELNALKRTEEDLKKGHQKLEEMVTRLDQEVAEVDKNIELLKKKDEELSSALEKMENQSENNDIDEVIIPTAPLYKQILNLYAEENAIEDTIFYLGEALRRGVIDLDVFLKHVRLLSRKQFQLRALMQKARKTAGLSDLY
Assay: qHTS Assay for Iinhibitors of HIV-1 Budding by Blocking the Interaction of PTAP/TSG101: Hit Validation (AID 651600); also: nearly all actives have a fitted effect of over 70% in size
Conditions: PTAP peptide/TSG101 UEV interaction, biochemical assay; series mostly up to 57.5 µM
Method in brief: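 Measuring PTAP–Tsg101 interaction by FP: protein at 10 uM and fluorescent peptide at 50 nM (final), buffer 10 mM HEPES pH 7.5 with 0.15 M NaCl, 3 mM EDTA, 0.1 mM TCEP, 0.01% Tween 20; 20 min incubation, r.t.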
Potency is read from the fitted curve at half-maximal effect.

Potency, inactive:
O=S(=O)(Nc1nc2n(n1)C(c1ccccc1)C=C(c1ccc(Cl)cc1)N2)c1ccccc1 (stereo not given)
CCN(CC)c1ccc(/C=C(/C#N)c2nc3ccc(C)cc3[nH]2)c(OC(C)C)c1
COc1ccc(NC(=O)c2nc(-c3ccc(C)cc3)n3c2CCCCC3)cc1
CC(C)(C)c1ccc(C2C3=C(CCCC3=O)NC3=C2C(=O)c2ccccc23)cc1 (stereo not given)
CC1CCc2cccc3c2N1c1cc(C#N)c(C#N)cc1O3 (stereo not given)
OC(CN1CCN(c2ccccn2)CC1)Cn1c2ccccc2c2ccccc21 (stereo not given)
Nc1c(C(=O)C2CC2)sc2nc(-c3ccccc3)cc(C(F)(F)F)c12
CCC1CCCCN1C(=O)c1cc2cc(Br)ccc2oc1=O (stereo not given)
Brc1ccc(C2=CC(c3ccco3)n3ncnc3N2)cc1 (stereo not given)
Cc1cc(=O)c2c([nH]1)c(C)cc1[nH]c(C)c(C)c12
COc1ccc(N(C(=O)c2snc(C(N)=O)c2N)C(C(=O)NC2CCCC2)c2ccc3ncccc3c2)cc1 (stereo not given)
Cn1c2ccc(F)cc2c2nc3ccccc3nc21
Cc1cccc2cc(/C=C3\N=C(c4ccccc4)OC3=O)c(N3CCOCC3)nc12
O=[N+]([O-])c1cc(Cl)cc(/C=N/n2cnnc2)c1O
Cn1c(=O)cc2c3c(c(N4CCCCC4)ccc31)C(=O)c1ccccc1-2
O=[N+]([O-])c1cc(Br)cc(/C=N/n2cnnc2)c1O
COC(=O)c1c(NC(=O)CC2Nc3cc(C)c(C)cc3NC2=O)sc(C)c1C (stereo not given)
Cc1ccc(C2C=C(c3ccc(Cl)cc3)Nc3nc(NS(=O)(=O)c4ccccc4)nn32)cc1 (stereo not given)
Oc1c(C=Nc2ccccc2)sc2ccccc12
Cc1ccc(C2C=C(c3ccccc3)Nc3nc(NS(=O)(=O)c4ccccc4)nn32)cc1 (stereo not given)
COC(=O)C[C@H]1c2cc(F)ccc2S(=O)(=O)N1c1ccccc1
CCCCn1c(SCC(=O)c2cc(OC)ccc2OC)nc2cc(S(N)(=O)=O)ccc21
N#CC(C(=O)NC1CC1)c1nc2ccccc2nc1N1CCCC1 (stereo not given)
C/C(N)=C(/C#N)C(=O)CSc1ncnc2ccccc12
N#Cc1c(C#N)c(O)c2ccccc2c1O
CCc1cccc(CC)c1NC(=O)CSc1nnc(C2CC2)n1C
O=C(CN1C(=O)NC(Cc2c[nH]c3ccccc23)C1=O)Nc1ccccc1C(F)(F)F (stereo not given)
Cc1cccc(NC(=S)NCCC(c2ccccc2)c2ccccc2)c1
CC[C@@]1(C(=O)OC)N[C@H](CN(C)C(=O)c2ccc(C)cc2)[C@@H]2C(=O)N(Cc3ccccc3)C(=O)[C@@H]21
O=C1c2cccc3c([N+](=O)[O-])ccc(c23)C(=O)N1c1ccc(Cl)cn1
COc1ccc(-c2cc(C(=O)N3CC(C)CC(C)C3)c3ccccc3n2)cc1OC (stereo not given)
CCOc1cc(/C=C(\C#N)c2nc(-c3cccs3)c(NC(C)=O)s2)ccc1O
CN1CCc2c(sc(NC(=O)CSc3ccc(F)cc3)c2-c2nc3ccccc3s2)C1

Potency, active:
CC1=CC(=C(C#N)c2nc3ccccc3s2)C=C(C)N1CC1CCCO1 (stereo not given) 16.3 µM
CN1CCc2c(sc3c2C(=O)NC(c2ccccn2)N3)C1 (stereo not given) 18.3 µM
Cn1c(=O)c(NCCc2ccccc2)c2c3c(cccc31)C(=O)c1ccccc1-2 2.59 µM
CN(C)CCNc1ccc2ncn3c4ccc(O)cc4c(=O)c1c23 8.19 µM
CCN(CC)c1ccc2cc(NC(=O)CCC(=O)O)c(=O)oc2c1 18.3 µM
O=c1oc2c(CN3CCCCC3)c(O)ccc2cc1-c1nc2ccccc2[nH]1 18.3 µM
CN(C)c1ccc(/C=C2\SC(=O)N(CC(O)Cn3c4ccccc4c4ccccc43)C2=O)cc1 (stereo not given) 16.3 µM
